Experimental data reported in paper PMC4336329 (PLoS ONE, 2015).
About 14,000 (4.5%) of roughly 310,000 compounds showed an effect of 50% or more. Effects have a minus sign here. The sample holds strong results, similar compounds and a random draw of the others, so the mix is not that of the screen.

Target: human ether-à-go-go-related gene (hERG) potassium channel (human, UniProt Q12809)
Assay: primary screen, population patch clamp on CHO cells stably expressing hERG; higher = less effect of the substance
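Note: peak tail current of the secondary pulse compared with the same well before compound.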

human ether-à-go-go-related gene (hERG) potassium channel, sequence (Q12809 whole entry, looked up): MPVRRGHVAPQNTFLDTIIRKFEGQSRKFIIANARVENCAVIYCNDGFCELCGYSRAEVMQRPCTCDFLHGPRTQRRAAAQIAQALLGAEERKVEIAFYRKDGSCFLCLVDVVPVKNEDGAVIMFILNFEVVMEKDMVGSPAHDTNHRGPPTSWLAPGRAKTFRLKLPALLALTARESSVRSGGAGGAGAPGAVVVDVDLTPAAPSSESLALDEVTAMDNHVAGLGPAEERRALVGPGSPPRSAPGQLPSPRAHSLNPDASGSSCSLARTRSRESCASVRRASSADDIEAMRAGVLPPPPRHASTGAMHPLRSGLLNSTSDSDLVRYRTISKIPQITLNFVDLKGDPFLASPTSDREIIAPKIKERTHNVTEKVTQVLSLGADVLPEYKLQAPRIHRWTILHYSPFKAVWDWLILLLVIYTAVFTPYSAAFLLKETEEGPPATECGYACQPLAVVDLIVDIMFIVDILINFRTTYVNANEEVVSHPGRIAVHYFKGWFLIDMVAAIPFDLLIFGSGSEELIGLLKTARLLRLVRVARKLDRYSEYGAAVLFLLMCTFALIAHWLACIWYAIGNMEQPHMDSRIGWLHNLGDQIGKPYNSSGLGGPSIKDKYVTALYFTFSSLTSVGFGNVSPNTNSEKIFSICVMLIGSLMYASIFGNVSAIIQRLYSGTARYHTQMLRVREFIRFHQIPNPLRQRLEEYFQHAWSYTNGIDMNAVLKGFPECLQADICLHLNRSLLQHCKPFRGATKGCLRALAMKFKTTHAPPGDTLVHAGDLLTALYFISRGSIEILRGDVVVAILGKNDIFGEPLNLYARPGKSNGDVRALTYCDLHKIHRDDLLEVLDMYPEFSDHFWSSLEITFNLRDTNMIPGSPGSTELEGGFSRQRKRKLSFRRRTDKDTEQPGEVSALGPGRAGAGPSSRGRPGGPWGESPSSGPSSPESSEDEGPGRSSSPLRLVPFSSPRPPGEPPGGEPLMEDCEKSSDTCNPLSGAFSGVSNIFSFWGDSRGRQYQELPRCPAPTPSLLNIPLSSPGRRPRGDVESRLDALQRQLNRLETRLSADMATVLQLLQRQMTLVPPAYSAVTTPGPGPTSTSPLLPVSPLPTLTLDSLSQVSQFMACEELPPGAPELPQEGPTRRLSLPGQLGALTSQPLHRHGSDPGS

| Structure (SMILES) | hERG current change (%, negative = inhibition) at 10uM [%] |
| --- | --- |
| N#CCCOC1(C#CCN2CCCC2)CCCCC1 | 19.6 |
| CCCN1CCN(CC(=O)Nc2nc3ccccc3s2)CC1 | -49.9 |
| COc1cccc2c1Oc1ncccc1N(C(=O)CCC(=O)NCc1ccc(C)cc1)C2 | -34.4 |
| CCn1cc(CN2CCCC(CO)(Cc3cccc(Cl)c3)C2)cn1 (stereo not shown) | -10.8 |
| CC(=O)c1cccc(NC(=O)CSc2nc(=O)n(CCN3CCOCC3)c3c2CCCC3)c1 | -11.2 |
| COc1ccc(C(=O)COC(=O)CN2C(=O)NC(C)(C)C2=O)cc1OC | -1.87 |
| Cc1ccc(CNC(=O)CCSCCC(=O)NCc2ccc(C)cc2)cc1 | 7.08 |
| COc1ccc2nc(C)cc(C(=O)O)c2c1 | 0.7 |
| CC(C)N(CC#CC(O)(c1ccccc1)c1ccccc1)C(C)C | -70.4 |
| O=C(NCC(=O)N(c1ccccc1)C(C(=O)NC1CCCCC1)c1ccncc1)c1ccco1 (stereo not shown) | 5.92 |
| CC(C)CNC(=O)/C(C#N)=C1\N=C(NC(=O)c2ccco2)c2ccccc21 | -60.4 |
| N#Cc1cccc(NC(=O)CSc2nnc(C3CC3)n2C2CC2)c1 | -52.4 |
| COc1ccc(OCCCN2CCCC(C)C2)cc1 (stereo not shown) | -32 |
| CCOC(=O)N1CCC(N2C(=O)c3ccccc3C2Nc2ccc3c(C)cc(=O)oc3c2)CC1 (stereo not shown) | -63.8 |
| CSc1ncc(Cl)c(C(=O)Nc2ccc(C)c(C)c2)n1 | 13.4 |
| Cc1c(CCO)c(=O)n(-c2ccccc2)n1S(=O)(=O)c1ccc(F)cc1 | 1.37 |
| CCCN(Cc1ccccc1)C(=S)Nc1ccc(OCC)cc1 | -35.8 |
| Cc1ccc(NC(=O)COC(=O)C2CC(=O)N(Cc3ccccc3)C2)cc1S(=O)(=O)N(C)C (stereo not shown) | 7.45 |
| COc1ccc(N2CCN(C(=O)COC(=O)CCc3ccccc3)CC2)cc1 | -0.829 |
| CCCOc1ccc(N2C(=O)CC(N3CCN(c4ccc([N+](=O)[O-])cc4)CC3)C2=O)cc1 (stereo not shown) | -73.8 |
| O=C(NNC(=O)C1COc2ccccc2O1)c1ccccc1 (stereo not shown) | -1.85 |
| COc1ccc(CN2CCCC(C(=O)c3cccc(OC(C)C)c3)C2)cc1Cn1cccn1 (stereo not shown) | -69.9 |

| Structure (SMILES) | hERG current change (%, negative = inhibition) at 10uM [%] |
| --- | --- |
| Cc1c(C)n(CCc2ccccc2)c2ncnc(NCCCO)c12 | -40.1 |
| CCOC(=O)C1(Cc2ccccc2)CCN(Cc2cnc(N3CCOCC3)s2)CC1 | -42.4 |
| C=CCN1C(=O)NC(c2ccccc2)(C(F)(F)F)S/C1=C(\C#N)c1nnc(N2CCOCC2)n1-c1ccccc1 (stereo not shown) | -19.4 |
| COCCCNCC(O)COc1cccc2[nH]c(C)cc12 (stereo not shown) | 10 |
| CN1CCN(C(c2ccccc2)c2ccc(Cl)cc2)CC1.Cl (stereo not shown) | -60.9 |
| Cc1ccc(C(=O)c2c3ccc([N+](=O)[O-])cc3[n+]([O-])n2CCC(N)=O)cc1 | -32.6 |
| C=CCN1CC[C@]23c4c5ccc(O)c4O[C@H]2/C(=N/NC(=O)c2ccccc2)CC[C@@]3(O)[C@H]1C5 | -69.1 |
| CCOC(=O)C1CCN(C(=O)Cn2nc(C)n3nc(-c4ccc(CC)cc4)cc3c2=O)CC1 | 5.33 |
| O=C(O)CSc1c2c(nc3cc(C(=O)NCCN4CCOCC4)ccc13)CCC2 | -6.18 |
| O=C(COc1ccc(Br)cc1)N1CCCCCC1 | -22.9 |
| Cc1ccc(-c2csc(NC(=O)C3=NN(c4ccccc4)C(=O)CC3)n2)cc1 | 3.35 |
| CCOC(=O)c1cccc(C(=O)Oc2ccccc2)n1 | 14.6 |
| COc1ccc2[nH]c(C)c(CCNC(=S)Nc3ccccc3OC)c2c1 | 8.79 |
| CCOc1ccc(OCCC(=O)N2CCN(S(=O)(=O)c3ccc(F)cc3)CC2)cc1 | -6.61 |
| Cc1nnc(NC(=O)c2cc(-c3ccco3)nc3ccccc23)s1 | 2.18 |
| CC(=C/C(=O)O)/C(=C/c1ccccc1)C(=O)O | 15.6 |
| N#Cc1c(N)nc2c(c1-c1ccncc1)CCCCC2 | -12.3 |
| CCC(C)(C)NC(=O)C(c1ccc(OC)cc1)N(CCOC)C(=O)CCC(=O)Nc1nccs1 (stereo not shown) | 0.428 |
| CCCC(=O)NC(C)C(c1cccs1)N1CCN(c2ccccc2)CC1 (stereo not shown) | -7.64 |
| COc1cc2c(c(OC)c1OC)-c1c(cc3c(c1O)OCO3)C[C@@H](C)[C@@H](C)C2 | 0.26 |
| Cc1cc(C(F)F)n2ncc(C(=O)N3CCC(C(N)=O)CC3)c2n1 | 16.1 |
